Our source for the growth values is PubChem BioAssay (NCI).

Among the test systems are HCT-15 colon; SNB-19 CNS; U251 CNS; PC-3 prostate; SK-MEL-5 melanoma; UACC-62 melanoma; LOX IMVI melanoma; SK-MEL-28 melanoma; SK-MEL-2 melanoma; EKVX NSCLC; SN12C renal; UO-31 renal; TK-10 renal; ACHN renal; A498 renal; CCRF-CEM leukemia; MOLT-4 leukemia; CAKI-1 renal.
Common to all, as to test: NCI-60 one-dose screen, 48 h (100 = growth as untreated, 0 = no growth, -100 = all killed)
Settings in all cases: 10 µM unless noted

This is part of a sample that, as a whole, favours compounds with a hit. Of some 83,000 tested, about 20% had one in any assay.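 A percent growth of 40 corresponds to 60% growth inhibition; 0 means no net growth; -100 means all cells died. Active threshold: below 10.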 Unmarked numbers belong to inactive results. Activity calls are given as the source filed them.

Consider `COc1ccc2[nH]c(=O)c3c4ccccc4cn3c2c1`, for which the growth in the experiment on HCT-15 colon is 9.19% (active); in the experiment on SNB-19 CNS, 27.9%; with U251 CNS it was 9.8% (active); in the experiment with PC-3 prostate it was 7.65% (active); with SK-MEL-5 melanoma it was 35.1%; in the experiment with UACC-62 melanoma, 28.2%. The growth with LOX IMVI melanoma was 4.23% (active); with SK-MEL-28 melanoma, 54.7%; with SK-MEL-2 melanoma, 50.5%; in the experiment on EKVX NSCLC, 39.1%; in the experiment on SN12C renal it was 21.5%; in the experiment on UO-31 renal, 9.09% (active). For the same compound, the growth in the experiment on TK-10 renal is 16.9%; in the experiment with ACHN renal, 23.2%; in the experiment on A498 renal, 50.3%; in the experiment with CCRF-CEM leukemia it was -31.2% (active); in the experiment with MOLT-4 leukemia, 6.08% (active).

Turning to `COC(=O)C1CCCN1C(=O)[C@@H]1CCCN1C(=O)[C@H](Cc1c[nH]c2ccccc12)NC(=S)Nc1cc(C(F)(F)F)cc(C(F)(F)F)c1` (stereo partly specified), the growth is 40% in the experiment with HCT-15 colon; 49.7% in the experiment on SNB-19 CNS; 35.9% with U251 CNS; 20.4% with PC-3 prostate; 58.1% with SK-MEL-5 melanoma; 63.6% with UACC-62 melanoma. Besides, the growth in the experiment on LOX IMVI melanoma was 36.1%; with SK-MEL-28 melanoma it was 80.9%; in the experiment with SK-MEL-2 melanoma it was 67.5%; with EKVX NSCLC it was 49.8%; with SN12C renal, 65.5%; in the experiment with UO-31 renal, 49.7%. Besides, the growth in the experiment on TK-10 renal is 56.7%; in the experiment with CAKI-1 renal, 33.7%; with A498 renal, 65.4%; with CCRF-CEM leukemia, 24%; in the experiment on MOLT-4 leukemia, 27%.

For `COc1ccc(C(=O)n2nc(/C=C/c3ccc(O)c(OC)c3)cc2/C=C/c2ccc(O)c(OC)c2)cc1`, the growth is 5.59% (active) with HCT-15 colon; 12.8% with SNB-19 CNS; 0.801% (active) in the experiment on U251 CNS; -9.28% (active) in the experiment with PC-3 prostate; -13.3% (active) with SK-MEL-5 melanoma; -0.825% (active) with UACC-62 melanoma. The growth in the experiment with LOX IMVI melanoma was 4.5% (active); in the experiment with SK-MEL-28 melanoma, -8.32% (active); with SK-MEL-2 melanoma, -34.1% (active); in the experiment on SN12C renal, 12.8%; in the experiment with UO-31 renal, -1.75% (active); with TK-10 renal, 24.7%. The growth is 7.64% (active) in the experiment on ACHN renal; 20.4% with CAKI-1 renal; -14.8% (active) in the experiment on A498 renal; -11.6% (active) with CCRF-CEM leukemia; -18.4% (active) with MOLT-4 leukemia.

In the case of `Cc1ccc(S(=O)(=O)NCCNc2cc(-c3cn(C(C)(C)C)nc3-c3cccc(O)c3)ccn2)cc1`, the growth in the experiment with HCT-15 colon is 31.1%; in the experiment with SNB-19 CNS, 84.4%; with U251 CNS, 62.9%; with PC-3 prostate, 46.7%; in the experiment on SK-MEL-5 melanoma, 30.9%; in the experiment with UACC-62 melanoma it was 77%. Besides, the growth is 47.4% in the experiment on LOX IMVI melanoma; 57.7% in the experiment with SK-MEL-28 melanoma; 84.3% in the experiment with SK-MEL-2 melanoma; 64.6% with EKVX NSCLC; 66.5% in the experiment with SN12C renal; 58% in the experiment on UO-31 renal. The growth was 103% in the experiment on TK-10 renal; 78.9% in the experiment with ACHN renal; 77% with CAKI-1 renal; 80.8% in the experiment on A498 renal; 48.4% in the experiment on MOLT-4 leukemia.

Turning to `CC(C)(C)n1cc(-c2ccnc(NCCNS(=O)(=O)c3ccc(Cl)cc3)c2)c(-c2cccc(O)c2)n1`, the growth with HCT-15 colon is 15.1%; with SNB-19 CNS, 76.6%; in the experiment with U251 CNS, 46.1%; in the experiment with PC-3 prostate it was 34.5%; with SK-MEL-5 melanoma, 25%; in the experiment with UACC-62 melanoma it was 71.7%. In addition, the growth is 41.5% in the experiment with LOX IMVI melanoma; 63.3% in the experiment with SK-MEL-28 melanoma; 74.3% in the experiment on SK-MEL-2 melanoma; 60.2% in the experiment with EKVX NSCLC; 61.6% in the experiment with SN12C renal; 49.6% in the experiment with UO-31 renal. Also, the growth is 108% in the experiment on TK-10 renal; 76.8% in the experiment on ACHN renal; 71.8% with CAKI-1 renal; 69.4% in the experiment on A498 renal; 50.3% in the experiment on CCRF-CEM leukemia; 31.9% in the experiment on MOLT-4 leukemia.

Regarding `COC(=O)c1cccc2c1N(C)c1c(cccc1C(=O)OC)CC2`, the growth was 97.9% in the experiment with HCT-15 colon; 111% in the experiment with SNB-19 CNS; 111% in the experiment with U251 CNS; 97.4% in the experiment on PC-3 prostate; 106% with SK-MEL-5 melanoma; 98.7% in the experiment on UACC-62 melanoma. Besides, the growth in the experiment with LOX IMVI melanoma was 87.7%; with SK-MEL-28 melanoma, 120%; in the experiment with EKVX NSCLC it was 112%; in the experiment with SN12C renal, 107%; in the experiment on UO-31 renal, 101%; in the experiment with TK-10 renal, 121%. For the same compound, the growth with ACHN renal was 104%; in the experiment on CAKI-1 renal it was 97.7%; in the experiment with A498 renal, 132%; with CCRF-CEM leukemia, 89%; in the experiment with MOLT-4 leukemia, 97.4%.

As for `Nc1nc(=O)c2ccccc2s1`, the growth with HCT-15 colon is 101%; in the experiment with SNB-19 CNS, 104%; in the experiment on U251 CNS, 111%; with PC-3 prostate, 99.4%; in the experiment with UACC-62 melanoma it was 97.2%; in the experiment on LOX IMVI melanoma it was 104%. In addition, the growth was 121% in the experiment with SK-MEL-28 melanoma; 104% in the experiment with SK-MEL-2 melanoma; 111% with EKVX NSCLC; 98.9% in the experiment on SN12C renal; 78.3% in the experiment on UO-31 renal; 114% in the experiment with TK-10 renal. Besides, the growth with ACHN renal was 99.4%; with CAKI-1 renal it was 101%; with A498 renal, 131%; in the experiment on CCRF-CEM leukemia, 92.2%.

`COc1ccc(C(=O)N2NC(=O)/C(=C/c3ccccc3F)N=C2c2ccccc2)cc1`: the growth in the experiment on HCT-15 colon is 112%; in the experiment with SNB-19 CNS, 99%; with PC-3 prostate, 104%; with SK-MEL-5 melanoma it was 113%; in the experiment with UACC-62 melanoma, 102%; with LOX IMVI melanoma it was 102%. The growth in the experiment with SK-MEL-28 melanoma is 112%; in the experiment on EKVX NSCLC, 103%; with SN12C renal it was 99%; in the experiment with UO-31 renal, 89.8%; in the experiment with TK-10 renal, 108%; with ACHN renal, 122%. The growth in the experiment on CAKI-1 renal was 98.9%; with A498 renal it was 104%; in the experiment on MOLT-4 leukemia, 109%.

Regarding `O=C1/C(=C/c2ccc(Cl)cc2)CN(Cc2cn(CCNc3ccnc4cc(Cl)ccc34)nn2)C/C1=C\c1ccc(Cl)cc1`, the growth is -82% (active) in the experiment with HCT-15 colon; -92.2% (active) with SNB-19 CNS; -100% (active) in the experiment with U251 CNS; -86.5% (active) with PC-3 prostate; -100% (active) in the experiment on SK-MEL-5 melanoma; -87.1% (active) in the experiment on UACC-62 melanoma. In addition, the growth with LOX IMVI melanoma was -93% (active); in the experiment with SK-MEL-28 melanoma, -100% (active); in the experiment on SK-MEL-2 melanoma, -89% (active); in the experiment on SN12C renal it was -76.1% (active); in the experiment on UO-31 renal it was -97.1% (active); in the experiment on TK-10 renal, -89% (active). The growth is -100% (active) in the experiment on ACHN renal; 6.59% (active) in the experiment on CAKI-1 renal; -100% (active) with A498 renal; -7.97% (active) with CCRF-CEM leukemia; -20.7% (active) in the experiment with MOLT-4 leukemia.
